According to PubChem BioAssay AID1159580 (chemical genetic matrix, 2015):
Among all 5,500 compounds or so, about 2,000 (36%) were called active. Inconclusive results (about 18%) are left out. Rule as the data show it: active = normalized growth mostly below about 0.91 (no sharp cut-off); inconclusive = no clear call, values can overlap the other calls; inactive = mostly above about 0.92. The list shows a part of the results.

Assay: chemical genetic growth profiling, strain panel (AID 1159580);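 also: tested at 20 µM; growth read once vehicle control cultures reached saturation at 30 °C; 1 = growth at the plate median or of vehicle wells; lower values mean less growth of the strain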
Details: growth OD
[1] = S. cerevisiae deletion strains, locus YAL013W, strain DEP1, active compounds read low
[2] = S. cerevisiae deletion strains, locus YBR229C, strain ROT2, active compounds read low
[3] = S. cerevisiae deletion strains, locus YDL101C, strain DUN1, active compounds read low
[4] = S. cerevisiae deletion strains, locus YDR150W, strain NUM1, active compounds read low
[5] = S. cerevisiae deletion strains, locus YEL061C, strain CIN8, active compounds read low
[6] = S. cerevisiae deletion strains, locus YGR078C, strain PAC10, active compounds read low
[7] = S. cerevisiae deletion strains, locus YHR030C, strain SLT2, active compounds read low
[8] = S. cerevisiae deletion strains, locus YHR087W, strain rtc3, active compounds read low
[9] = S. cerevisiae deletion strains, locus YJR043C, strain POL32, active compounds read low
[10] = S. cerevisiae deletion strains, locus YJR075W, strain HOC1, active compounds read low
[11] = S. cerevisiae deletion strains, locus YKL190W, strain CNB1, active compounds read low
[12] = S. cerevisiae deletion strains, locus YLR039C, strain RIC1, active compounds read low
[13] = S. cerevisiae deletion strains, locus YLR058C, strain SHM2 (second series), active compounds read low
[14] = S. cerevisiae deletion strains, locus YLR085C, strain ARP6, active compounds read low
[15] = S. cerevisiae deletion strains, locus YLR262C, strain YPT6, active compounds read low
[16] = S. cerevisiae deletion strains, locus YML094W, strain GIM5, active compounds read low
[17] = S. cerevisiae deletion strains, locus YMR219W, strain ESC1, active compounds read low
[18] = S. cerevisiae deletion strains, locus YMR263W, strain SAP30, active compounds read low
[19] = S. cerevisiae deletion strains, locus YNL153C, strain GIM3, active compounds read low
[20] = S. cerevisiae deletion strains, locus YNL298W, strain CLA4 (second series), active compounds read low
[21] = S. cerevisiae deletion strains, locus YNL322C, strain KRE1, active compounds read low
[22] = S. cerevisiae deletion strains, locus YNR030W, strain Alg12, active compounds read low
[23] = S. cerevisiae deletion strains, locus YPL055C, strain LGE1, active compounds read low
[24] = S. cerevisiae deletion strains, locus YPL241C, strain CIN2, active compounds read low
[25] = S. cerevisiae deletion strains, locus YPR135W, strain CTF4, active compounds read low
[26] = S. cerevisiae strains, strain wild type, active compounds read low
[27] = S. cerevisiae deletion strains, locus YAL040C, strain CLN3, active compounds read low
[28] = S. cerevisiae deletion strains, locus YER002W, strain NOP16, active compounds read low
[29] = S. cerevisiae deletion strains, locus YNL175C, strain NOP13, active compounds read low
[30] = S. cerevisiae deletion strains, locus YNL197C, strain WHI3, active compounds read low
[31] = S. cerevisiae deletion strains, locus YNL224C, strain SQS1, active compounds read low
[32] = S. cerevisiae deletion strains, locus YOR083W, strain WHI5 (second series), active compounds read low

Measured: normalized growth

CC(C)(C)c1nccc(-c2nn(-c3ccc(F)cc3)ccc2=O)n1
inactive: [1] 0.991 | [2] 0.988 | S. cerevisiae deletion strains, locus YCL061C, strain MRC1, active compounds read low 1.02 | [3] 1.03 | S. cerevisiae deletion strains, locus YDL134C, strain PPH21, active compounds read low 0.994 | [4] 0.9 | [5] 1.01 | [6] 1.01 | [7] 1.02 | [8] 0.985 | S. cerevisiae deletion strains, locus YJL187C, strain SWE1, active compounds read low 1.03 | [9] 1 | [10] 1.03 | [11] 1.01 | [12] 0.99 | [13] 1 | [14] 1.15 | [15] 0.974 | [16] 1 | [17] 1 | [18] 0.995 | [19] 1.02 | [20] 1.03 | [21] 1 | [22] 0.999 | S. cerevisiae deletion strains, locus YOL006C, strain TOP1, active compounds read low 1.09 | [23] 0.949 | [24] 1.04 | [25] 0.869 | [26] 0.99

Brc1ccc2[nH]c3c(c2c1)CCC3
active: S. cerevisiae deletion strains, locus YDL214C, strain PRR2, active compounds read low 0.69 | S. cerevisiae deletion strains, locus YER123W, strain YCK3, active compounds read low 0.609 | S. cerevisiae deletion strains, locus YER133W, strain GLC7, active compounds read low 0.668 | S. cerevisiae deletion strains, locus YFR019W, strain FAB1, active compounds read low 0.759 | S. cerevisiae deletion strains, locus YGR052W, strain FMP48, active compounds read low 0.595 | [7] 0.344 | S. cerevisiae deletion strains, locus YHR079C, strain IRE1, active compounds read low 0.151 | S. cerevisiae deletion strains, locus YHR082C, strain KSP1, active compounds read low 0.587 | S. cerevisiae deletion strains, locus YJL095W, strain BCK1, active compounds read low 0.467 | S. cerevisiae deletion strains, locus YKL048C, strain ELM1, active compounds read low 0.769 | S. cerevisiae deletion strains, locus YKL067W, strain YNK1, active compounds read low 0.723 | S. cerevisiae deletion strains, locus YLR113W, strain HOG1, active compounds read low 0.44 | S. cerevisiae deletion strains, locus YML070W, strain DAK1, active compounds read low 0.651 | S. cerevisiae deletion strains, locus YNL183C, strain NPR1, active compounds read low 0.519 | S. cerevisiae deletion strains, locus YOL136C, strain PFK27, active compounds read low 0.625 | S. cerevisiae deletion strains, locus YOR231W, strain MKK1, active compounds read low 0.56 | S. cerevisiae deletion strains, locus YPL031C, strain PHO85, active compounds read low 0.647 | S. cerevisiae deletion strains, locus YPL153C, strain RAD53, active compounds read low 0.653 | S. cerevisiae deletion strains, locus YPL204W, strain HRR25, active compounds read low 0.642 | S. cerevisiae deletion strains, locus YPL256C, strain CLN2, active compounds read low 0.472
inactive: S. cerevisiae deletion strains, locus YAR019C, strain CDC15, active compounds read low 0.954 | S. cerevisiae deletion strains, locus YBL105C, strain PKC1, active compounds read low 0.955 | S. cerevisiae deletion strains, locus YBR135W, strain CKS1, active compounds read low 0.934 | S. cerevisiae deletion strains, locus YBR136W, strain MEC1, active compounds read low 0.945 | S. cerevisiae deletion strains, locus YBR160W, strain CDC28, active compounds read low 0.949 | S. cerevisiae deletion strains, locus YDL017W, strain CDC7, active compounds read low 0.962 | S. cerevisiae deletion strains, locus YDL028C, strain MPS1, active compounds read low 0.937 | [3] 0.966 | S. cerevisiae deletion strains, locus YDL108W, strain KIN28, active compounds read low 0.932 | S. cerevisiae deletion strains, locus YDL132W, strain cdc53, active compounds read low 0.962 | S. cerevisiae deletion strains, locus YDR052C, strain DBF4, active compounds read low 0.975 | S. cerevisiae deletion strains, locus YDR054C, strain cdc34, active compounds read low 0.97 | S. cerevisiae deletion strains, locus YDR226W, strain ADK1, active compounds read low 0.96 | S. cerevisiae deletion strains, locus YDR477W, strain SNF1, active compounds read low 0.712 | S. cerevisiae deletion strains, locus YFL009W, strain cdc4, active compounds read low 0.946 | S. cerevisiae deletion strains, locus YFL029C, strain CAK1, active compounds read low 0.942 | S. cerevisiae deletion strains, locus YFR003C, strain YPI1, active compounds read low 0.952 | S. cerevisiae deletion strains, locus YFR028C, strain CDC14, active compounds read low 0.969 | S. cerevisiae deletion strains, locus YGR040W, strain KSS1, active compounds read low 0.716 | S. cerevisiae deletion strains, locus YGR092W, strain DBF2, active compounds read low 0.621 | S. cerevisiae deletion strains, locus YHR205W, strain SCH9, active compounds read low 0.666 | S. cerevisiae deletion strains, locus YIL147C, strain SLN1, active compounds read low 0.947 | S. cerevisiae deletion strains, locus YJL128C, strain PBS2, active compounds read low 0.915 | S. cerevisiae deletion strains, locus YJL157C, strain FAR1, active compounds read low 0.74 | S. cerevisiae deletion strains, locus YJR016C, strain ILV3, active compounds read low 0.946 | S. cerevisiae deletion strains, locus YJR066W, strain TOR1 (second series), active compounds read low 0.67 | S. cerevisiae deletion strains, locus YJR066W, strain TOR1, active compounds read low 0.541 | S. cerevisiae deletion strains, locus YKL101W, strain HSL1, active compounds read low 0.747 | S. cerevisiae deletion strains, locus YKL193C, strain SDS22, active compounds read low 0.937 | S. cerevisiae deletion strains, locus YKL203C, strain TOR2, active compounds read low 0.762 | S. cerevisiae deletion strains, locus YLR133W, strain CKI1, active compounds read low 0.805 | S. cerevisiae deletion strains, locus YLR403W, strain SFP1, active compounds read low 0.757 | S. cerevisiae deletion strains, locus YMR001C, strain CDC5, active compounds read low 0.94 | S. cerevisiae deletion strains, locus YMR205C, strain PFK2 (second series), active compounds read low 0.784 | S. cerevisiae deletion strains, locus YMR277W, strain FCP1, active compounds read low 0.948 | S. cerevisiae deletion strains, locus YNL006W, strain LST8, active compounds read low 0.938 | S. cerevisiae deletion strains, locus YNL020C, strain ARK1, active compounds read low 0.795 | S. cerevisiae deletion strains, locus YNL161W, strain CBK1, active compounds read low 0.942 | S. cerevisiae deletion strains, locus YNL207W, strain RIO2, active compounds read low 0.926 | S. cerevisiae deletion strains, locus YNL222W, strain SSU72, active compounds read low 0.936 | S. cerevisiae deletion strains, locus YNL307C, strain MCK1 (second series), active compounds read low 0.695 | S. cerevisiae deletion strains, locus YOL078W, strain AVO1, active compounds read low 0.942 | S. cerevisiae deletion strains, locus YOR061W, strain CKA2, active compounds read low 0.76 | S. cerevisiae deletion strains, locus YOR119C, strain RIO1, active compounds read low 0.729 | S. cerevisiae deletion strains, locus YOR329C, strain SCD5, active compounds read low 0.948 | S. cerevisiae deletion strains, locus YPL209C, strain IPL1, active compounds read low 0.938 | S. cerevisiae deletion strains, locus YPR025C, strain CCL1, active compounds read low 0.94 | S. cerevisiae deletion strains, locus YPR106W, strain ISR1, active compounds read low 0.94 | S. cerevisiae deletion strains, locus YPR111W, strain DBF20, active compounds read low 0.945 | S. cerevisiae deletion strains, strain NNK1, active compounds read low 0.926 | S. cerevisiae deletion strains, strain TSCII, active compounds read low 0.931

COc1ccc2[nH]c3c(c2c1)CCNC3
inactive: [27] 0.974 | [28] 1.02 | S. cerevisiae deletion strains, locus YGR229C, strain SMI1, active compounds read low 1.05 | [10] 1.01 | S. cerevisiae deletion strains, locus YNL128W, strain TEP1, active compounds read low 0.996 | [19] 0.983 | [29] 0.985 | [30] 0.983 | [31] 1.01 | [32] 0.996 | [23] 1 | [24] 0.981

Cc1ccc2[nH]c3c(c2c1)CCCC3
inactive: [4] 0.911 | [11] 0.989 | [21] 0.949
active: [1] 0.853 | [2] 0.544 | [3] 0.778 | [5] 0.738 | [6] 0.781 | [7] 0.377 | [8] 0.762 | [9] 0.869 | [10] 0.636 | [12] 0.259 | [13] 0.867 | [14] 0.696 | [15] 0.224 | [16] 0.664 | [17] 0.828 | [18] 0.867 | [19] 0.807 | [20] 0.578 | [22] 0.669 | [23] 0.822 | [24] 0.722 | [25] 0.477 | [26] 0.904

O=C1Cc2c([nH]c3ccc(Br)cc23)-c2ccccc2N1
inactive: [27] 0.964 | S. cerevisiae deletion strains, locus YCL061C, strain MRC1 (second series), active compounds read low 0.991 | [4] 0.989 | S. cerevisiae deletion strains, locus YDR363W, strain ESC2, active compounds read low 1.03 | [28] 1.01 | [10] 1.06 | [29] 0.984 | [30] 0.988 | [31] 0.998 | [32] 0.976 | [24] 0.985
